Composite z-score and z-score data for 5 compounds are collected here from PubChem BioAssay.

The structures appear in SMILES notation. Active and inactive are the calls of the source. Unless noted, how the calls were made is not given here.

A short description of test [1]: anti-His antibody binders, primary screen, artefact control for SMM control protein annotation, biochemical, small-molecule microarray, 635 nm fluorescence (AID 1128).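 Further: score merges feature fluorescence with signal-to-noise for each printed compound spot.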 Particulars: anti-His Alexa647 antibody binding, higher = more signal.
Test [2] relates to Human papillomavirus type 1a E7 protein (residues 1-88). Kind of test: HPV1a E7 small-molecule binders, primary screen, biochemical, small-molecule microarray, residues 1-88, 635 nm (AID 1129). Particulars: small-molecule microarray binding, fluorescence 635 nm; higher = more signal.
Test [3] has as its target Focal adhesion kinase 1 (Homo sapiens) (UniProt Q05397). Kind of test: small-molecule microarray binders of FAK, primary screen, biochemical, 635/667 nm fluorescence, BSA, DTT (AID 1130).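 Further: composite of spot emission at 667 nm and signal to noise over triplicate slides.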 Particulars: PTK2 binding, 635 nm fluorescence, higher = more signal.
Test [4] concerns Fibrinogen (Alexa647-labelled). Kind of test: fibrinogen binders on compound microarrays, profiling panel, artefact control for SMM control-protein annotation, biochemical, small-molecule microarray, 635/667 nm fluorescence (AID 1131).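 Further: z-score merges 667 nm fluorescence with per-spot signal-to-noise over triplicate slides.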 Particulars: fibrinogen-A647 binding fluorescence, higher = more signal.
For test [5], the target named is Follistatin (Homo sapiens) (UniProt P19883). As to the kind of experiment: follistatin binders on small-molecule microarrays, primary screen, biochemical, small-molecule microarray, 635/667 nm fluorescence (AID 1132). Particulars: FST binding, 635 nm fluorescence, higher = more signal.
In test [6] the target is Fibroblast growth factor 2 (Homo sapiens) (UniProt P09038). Kind of test: FGF2 binders on small-molecule microarrays, primary screen, biochemical, small-molecule microarray, 635/667 nm fluorescence (AID 1133). Particulars: small-molecule microarray binding, FGF2, fluorescence 635/667; higher = more signal.
Test [7] in a line: mitochondrial membrane potential change in A549 cells, profiling panel, cell-based, JC-1 fluorescence, basal, 24 h, 100 nL (AID 1138).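 Further: A549 lung adenocarcinoma cells under basal conditions with no added stimulus; test concentration not given here.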 Particulars: higher = more signal.
The subject of another test is Lefty1. As to the kind of experiment: Lefty1 binders on small-molecule microarrays, primary screen, biochemical, small-molecule microarray, 635/667 nm fluorescence (AID 1139). Particulars: small-molecule microarray binding, fluorescence 635/667; higher = more signal.
In test [8] the test system is wheat germ agglutinin (Triticum aestivum), Alexa647-labelled. As to the kind of experiment: wheat germ agglutinin binders on compound microarrays, profiling panel, artefact control for SMM control-protein annotation, biochemical, small-molecule microarray, 635/667 nm fluorescence (AID 1140).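 Further: score merges 667 nm feature emission with signal to noise over triplicate slides.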 Particulars: WGA-A647 binding, 635 nm fluorescence, higher = more signal.
The target in test [9] is Luciferin 4-monooxygenase (Photinus pyralis) (UniProt P08659). As to the kind of experiment: firefly luciferase enzyme inhibitors, primary screen, biochemical, luminescence, purified enzyme, 2006 set (AID 1141).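 Further: cell-free assay with purified firefly luciferase at 100 ng per well in PBS; test concentration not given here.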 Particulars: SteadyGlo luminescence, 30 min, higher = more signal, called active from +8 up or from −8 down.
The test system of test [10] is Wnt5a (protein binding on small-molecule microarray). As to the kind of experiment: Wnt5a binders on small-molecule microarray, primary screen, biophysical, 635/667 nm fluorescence (AID 1142).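 Further: fluorescence read at 667 nm with signal to noise per printed feature.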 Particulars: 635 nm fluorescence, higher = more signal.
Test [11] is described as follows: cell viability in Huh7 cells, primary screen, cytotoxicity control for HCV replication inhibitor project, CellTiter-Glo luminescence, basal, 48 h (AID 1143).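 Further: Huh7 hepatoma cells carrying a hepatitis C replication reporter with no stimulus; test concentration not given here.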 Particulars: Huh7 HCV replicon, higher = more signal, called active from +8 up or from −8 down. For orientation: ATP-based viability assays read luminescence as a measure of living cells.
Test [12] is described as follows: P. aeruginosa biofilm formation inhibitors, primary screen, PAO1 strain, BacTiter-Glo luminescence, LB-PBS (AID 1144). Particulars: 12 h, higher = more signal.
The nature of test [13]: CREB reporter modulators without forskolin, primary screen, cell-based, PC12, CRE-LacZ reporter, unstimulated (AID 1145). Particulars: no forskolin, luminescence, 4.5 h, higher = more signal, called active from +8 up or from −8 down.
Test [14] is described as follows: CREB reporter modulators under forskolin, primary screen, cell-based, PC12, CRE-LacZ reporter, forskolin-stimulated (AID 1146).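 Further: PC12 cells with 6xCRE LacZ reporter stimulated by forskolin 10 µM; beta-galactosidase reporter signal reflecting CREB driven transcription.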 Particulars: luminescence, 4.5 h, higher = more signal, called active from +8 up or from −8 down.
In test [15] the target is Streptavidin (Streptomyces avidinii) (UniProt P22629). As to the kind of experiment: streptavidin binders on small-molecule microarray, primary screen, artefact control for SMM compound annotation, biophysical, 635/667 nm fluorescence (AID 1147).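 Further: signal reflects streptavidin binding to arrayed compounds as a control protein.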 Particulars: streptavidin binding, higher = more signal.
A short description of test [16]: small-molecule binders of probe aInhba, primary screen, biochemical, small-molecule microarray, 635/667 nm fluorescence (AID 1148).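 Further: score merges 667nm spot fluorescence with signal-to-noise for antibody binding to printed compounds.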 Particulars: higher = more signal.
Test [17] concerns the target Torsin-1A (Homo sapiens) (UniProt O14656). As to the kind of experiment: torsin A binders from cell lysate, primary screen, small-molecule microarray, wild-type, 635/667 nm (AID 1149). Particulars: COS7 hTOR1A-WT lysate, 635 nm fluorescence, higher = more signal.
Test [18] has the same target. As to the kind of experiment: small-molecule binders of mutant TOR1A in lysate, primary screen, cell lysate, small-molecule microarray, COS7 lysate, 635/667 nm fluorescence (AID 1150).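 Further: score pools 667 nm emission and signal to noise measuring lysate protein binding.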 Particulars: COS7 hTOR1A mutant lysate, 635 nm fluorescence, higher = more signal.
Test [19] concerns Sonic hedgehog protein (Shh). Kind of test: small-molecule binders of Shh protein, primary screen, biochemical, small-molecule microarray, 635/667 nm fluorescence (AID 1151).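 Further: Shh protein binding to compounds spotted on small-molecule microarray slides; score combines spot fluorescence intensity with signal-to-noise across triplicate slides.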 Particulars: small-molecule microarray binding, 635 nm fluorescence; higher = more signal.

Streptavidin (Streptomyces avidinii), sequence (P22629 whole entry, looked up): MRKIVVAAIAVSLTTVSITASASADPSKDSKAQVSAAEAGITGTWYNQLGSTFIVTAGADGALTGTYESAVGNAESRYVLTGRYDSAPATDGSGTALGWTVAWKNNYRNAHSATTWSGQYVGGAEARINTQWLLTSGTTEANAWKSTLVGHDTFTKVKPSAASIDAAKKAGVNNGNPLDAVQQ
Follistatin (Homo sapiens), sequence (P19883 whole entry, looked up): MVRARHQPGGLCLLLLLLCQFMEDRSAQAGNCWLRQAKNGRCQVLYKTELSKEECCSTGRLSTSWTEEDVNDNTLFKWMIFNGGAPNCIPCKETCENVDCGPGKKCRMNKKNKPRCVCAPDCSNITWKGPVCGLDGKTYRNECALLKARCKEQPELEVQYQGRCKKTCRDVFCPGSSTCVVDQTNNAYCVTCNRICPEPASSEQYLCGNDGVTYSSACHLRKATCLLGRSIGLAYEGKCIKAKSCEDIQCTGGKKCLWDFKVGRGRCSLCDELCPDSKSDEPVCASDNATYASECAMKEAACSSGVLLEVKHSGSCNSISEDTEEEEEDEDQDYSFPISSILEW
Fibroblast growth factor 2 (Homo sapiens), sequence (P09038 whole entry, looked up): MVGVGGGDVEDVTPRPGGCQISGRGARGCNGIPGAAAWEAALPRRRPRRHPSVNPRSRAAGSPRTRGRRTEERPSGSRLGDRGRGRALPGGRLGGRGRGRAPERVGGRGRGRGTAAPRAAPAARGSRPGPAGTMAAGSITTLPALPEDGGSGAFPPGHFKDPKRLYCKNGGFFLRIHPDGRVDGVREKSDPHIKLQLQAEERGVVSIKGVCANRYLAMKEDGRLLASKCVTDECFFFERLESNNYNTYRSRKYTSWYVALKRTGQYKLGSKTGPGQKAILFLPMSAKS
Torsin-1A (Homo sapiens), sequence (O14656 whole entry, looked up): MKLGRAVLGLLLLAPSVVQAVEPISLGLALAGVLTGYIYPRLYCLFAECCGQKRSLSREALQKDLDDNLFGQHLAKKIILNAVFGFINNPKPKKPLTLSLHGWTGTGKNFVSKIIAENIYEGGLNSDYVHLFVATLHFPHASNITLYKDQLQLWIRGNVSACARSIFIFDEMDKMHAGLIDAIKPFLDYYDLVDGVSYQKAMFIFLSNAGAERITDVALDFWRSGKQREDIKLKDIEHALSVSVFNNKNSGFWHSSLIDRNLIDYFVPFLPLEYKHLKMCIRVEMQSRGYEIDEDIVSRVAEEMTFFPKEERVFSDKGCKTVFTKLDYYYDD
Luciferin 4-monooxygenase (Photinus pyralis), sequence (P08659 whole entry, looked up): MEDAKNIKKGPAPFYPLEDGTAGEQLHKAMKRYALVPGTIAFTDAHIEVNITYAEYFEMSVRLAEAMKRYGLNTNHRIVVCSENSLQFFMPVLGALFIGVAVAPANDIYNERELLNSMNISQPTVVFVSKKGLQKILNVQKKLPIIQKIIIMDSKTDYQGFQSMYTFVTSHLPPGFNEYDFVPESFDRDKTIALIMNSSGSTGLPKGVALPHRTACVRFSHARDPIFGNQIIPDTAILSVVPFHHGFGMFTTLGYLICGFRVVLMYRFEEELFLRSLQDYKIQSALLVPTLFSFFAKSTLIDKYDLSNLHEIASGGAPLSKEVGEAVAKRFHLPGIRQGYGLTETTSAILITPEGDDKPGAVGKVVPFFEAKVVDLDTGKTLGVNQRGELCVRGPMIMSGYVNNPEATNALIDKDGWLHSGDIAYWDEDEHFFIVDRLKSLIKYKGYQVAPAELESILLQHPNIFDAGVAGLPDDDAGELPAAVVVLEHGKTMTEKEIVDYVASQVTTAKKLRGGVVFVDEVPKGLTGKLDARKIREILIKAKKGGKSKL
Focal adhesion kinase 1 (Homo sapiens), sequence (Q05397 whole entry, looked up): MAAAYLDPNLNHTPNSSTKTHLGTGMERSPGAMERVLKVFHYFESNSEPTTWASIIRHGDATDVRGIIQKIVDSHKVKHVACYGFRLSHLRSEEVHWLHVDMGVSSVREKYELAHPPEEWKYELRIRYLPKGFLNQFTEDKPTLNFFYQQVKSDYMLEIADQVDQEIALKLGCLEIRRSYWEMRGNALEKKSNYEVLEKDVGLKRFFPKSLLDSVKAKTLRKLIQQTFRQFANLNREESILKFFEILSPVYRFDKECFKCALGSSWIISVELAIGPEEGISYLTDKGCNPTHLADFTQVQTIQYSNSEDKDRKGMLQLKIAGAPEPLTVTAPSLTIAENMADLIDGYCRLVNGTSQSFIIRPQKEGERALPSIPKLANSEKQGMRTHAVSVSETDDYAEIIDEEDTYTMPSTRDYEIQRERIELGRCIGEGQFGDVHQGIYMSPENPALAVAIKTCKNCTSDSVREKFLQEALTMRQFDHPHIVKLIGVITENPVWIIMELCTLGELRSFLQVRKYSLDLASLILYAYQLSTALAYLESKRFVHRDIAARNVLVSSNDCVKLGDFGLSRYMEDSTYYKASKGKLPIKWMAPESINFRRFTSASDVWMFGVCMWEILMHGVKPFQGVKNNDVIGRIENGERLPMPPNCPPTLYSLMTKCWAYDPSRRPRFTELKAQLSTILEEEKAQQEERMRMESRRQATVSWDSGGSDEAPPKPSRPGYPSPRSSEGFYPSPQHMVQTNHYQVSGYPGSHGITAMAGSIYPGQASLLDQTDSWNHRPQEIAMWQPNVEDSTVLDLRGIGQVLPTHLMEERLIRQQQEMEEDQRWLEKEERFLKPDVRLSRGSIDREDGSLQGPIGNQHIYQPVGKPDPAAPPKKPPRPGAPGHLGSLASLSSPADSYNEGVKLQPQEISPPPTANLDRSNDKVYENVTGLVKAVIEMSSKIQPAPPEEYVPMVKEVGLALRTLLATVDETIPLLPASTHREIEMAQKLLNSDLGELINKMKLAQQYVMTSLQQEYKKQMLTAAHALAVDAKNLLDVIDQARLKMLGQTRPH

Turning to `CC(C)C[C@@H]1NC(=O)[C@@H]2C[C@H](C(=O)NCCCC[N+](C)(C)C)[C@H](c3cccc(OCCO)c3)N2C1=O`, the composite z-score in test [1] is 2.63; in [2], 0.235; in test [3], -0.584; in [4], -0.173; in test [5], 1.45; in test [6] it was 1.38. Moreover, the composite z-score with Lefty1 was 1.47; in test [8], -0.445; in [10] it was 0.379; in test [15], 0.154; in [16], -0.025; with Torsin-1A (Homo sapiens) [17] it was 1.3. The composite z-score with Torsin-1A (Homo sapiens) [18] was 0.66; in test [19], 2.11. Further, the z-score was -0.69 in [7]; -0.45 (inactive) in [9]; 0.347 (inactive) in test [11]; -0.595 (inactive) in test [12]; -0.943 (inactive) in test [13]; -0.231 (inactive) in test [14].
As to `COCCCNC(=O)[C@]1(Cc2ccccc2CN=[N+]=[N-])N=C(c2ccc(OCCCO)cc2)O[C@@H]1c1ccccc1CN=[N+]=[N-]`, the composite z-score stood at 2.28 in [1]; 1.2 in test [2]; 0.11 in test [3]; 0.954 in test [4]; 0.701 in [5]; 0.244 in test [6]. The composite z-score is -0.449 with Lefty1; 1.02 in test [8]; 0.471 in [10]; 1.23 in [15]; 0.648 in [16]; 0.883 with Torsin-1A (Homo sapiens) [17]. The figures for the composite z-score (with Torsin-1A (Homo sapiens) [18]; in test [19]) were 0.721 and -0.256, respectively. In addition, the z-score was 1.28 in test [7]; -0.107 (inactive) in test [9]; -4.04 (inactive) in [11]; 1.06 (inactive) in test [12]; 0.969 (inactive) in [13]; -1.02 (inactive) in test [14].
In the case of `COCC(=C=CC[C@@H](O)c1ccccc1OCCO)C[C@@H](O)COCc1ccccc1`, the composite z-score in test [1] is 0.477; in test [2] it was 1.01; in [3], -0.134; in [4], 0.357; in [5], 0.403; in test [6], 0.456. The composite z-score in the test with Lefty1 was 0.317; in test [8], 1.05; in test [10], 0.561; in [15], -0.236; in test [16], 0.799; with Torsin-1A (Homo sapiens) [17] it was 1.26. Also, the values for the composite z-score (with Torsin-1A (Homo sapiens) [18]; in test [19]) were 0.717 and 0.709, respectively. Further, the z-score is 1.8 in test [7]; -2.4 (inactive) in test [9]; -1.43 (inactive) in test [11]; -0.137 (inactive) in [12]; 8.9 (active) in test [13]; -1.46 (inactive) in test [14].
For `C=CCC(OC(C)=O)[C@@H]1[C@@H](N(Cc2ccc(-c3ccccc3)cc2)C(=O)c2cccc3ccccc23)c2cc(OCCCO)ccc2N1C(=O)c1ccc2ccccc2n1` (stereo not given in full), the composite z-score in test [1] is 0.952; in test [2] it was 0.138; in test [3], 0.16; in test [4] it was -0.0282; in [5], 0.374; in [6], 0.268. Moreover, the composite z-score came to 0.565 in the test with Lefty1; 0.139 in test [8]; 0.0553 in [10]; 0.306 in test [15]; 0.237 in test [16]; 0.258 in the test with Torsin-1A (Homo sapiens) [17]. In addition, the composite z-score in the test with Torsin-1A (Homo sapiens) [18] is 0.0374; in test [19] it was 0.0754. Besides, the z-score in test [7] is 1.14; in [9], -0.658 (inactive); in test [11], -1.48 (inactive); in [12] it was 0.321 (inactive); in [13], 1.76 (inactive); in test [14] it was -0.505 (inactive).
Regarding `N#Cc1ccc(NN2C(C(O)c3ccco3)C=CC3C(=O)N(c4ccccc4)C(=O)C32)cc1` (stereo not given), the composite z-score was 0.716 in [1]; -0.0085 in test [2]; 0.788 in test [3]; 0.251 in test [4]; 0.552 in test [5]; -0.302 in [6]. The composite z-score with Lefty1 was -0.231; in [8], 0.754; in test [10], 0.0896; in test [15] it was 0.252; in [16], 0.0183; with Torsin-1A (Homo sapiens) [17], 0.135. Moreover, the composite z-score in the test with Torsin-1A (Homo sapiens) [18] is -0.236; in test [19], -0.0404. Further, the z-score in test [7] was -0.244; in test [9] it was -0.72 (inactive); in test [11], 1.34 (inactive); in [12] it was -0.768 (inactive); in test [13] it was -0.136 (inactive); in [14], 0.2 (inactive).
